This is a sample that favours compounds with a hit; in the whole collection about 4.5% have one here.
BJeLR viability – kills HRASV12-expressing BJeLR cells; inhibition, % (no concentration beside the values); 0.17% of 300,000 active; BJeLR (HRASV12) viability, CellTiter-Glo ATP luminescence, 48 h; in the data active = inhibition above about 50%; inconclusive = no clear call, values can overlap the other calls
Mtb FBA inh – inhibits M. tuberculosis FBA enzyme | P9WQA3 | AID 588726 | purified M. tuberculosis FBA, fluorescence read-out | inhibition, % at 1 µM | 2.3% of 360,000 active;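 also: 0% = vehicle and 100% = reference inhibitor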
Target sequence (P9WQA3 whole entry, looked up): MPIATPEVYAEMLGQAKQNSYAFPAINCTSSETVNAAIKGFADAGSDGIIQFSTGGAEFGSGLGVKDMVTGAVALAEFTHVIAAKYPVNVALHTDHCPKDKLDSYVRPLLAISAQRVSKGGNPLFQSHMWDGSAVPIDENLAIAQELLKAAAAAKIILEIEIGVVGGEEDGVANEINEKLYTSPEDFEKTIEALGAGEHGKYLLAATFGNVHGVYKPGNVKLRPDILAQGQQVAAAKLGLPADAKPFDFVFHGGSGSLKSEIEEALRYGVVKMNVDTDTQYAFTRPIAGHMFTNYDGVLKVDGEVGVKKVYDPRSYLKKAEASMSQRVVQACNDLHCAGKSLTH
PrPC surface inh – inhibitors of human cell surface prion protein PrPC; inhibition, % at 13.8 µM; 0.43% of 370,000 active; AID 720596; P04156; TR-FRET read-out; in the data active = inhibition above about 24%; also: 0% = median of the test wells and 100% = reference compound wells
PrP 5UTR inh – suppresses PrP 5' UTR mRNA reporter expression | 0.35% of 340,000 active | cell-based PrP 5' UTR mRNA reporter, plate reader | inhibition, % (concentration not given with the values) | AID 488862; in the data active = inhibition above about 52%; also: 0 = median of the neutral control wells
GDH-TPI counter-1 – counter-screen for M. tuberculosis FBA inhibitors: GDH-TPI coupled enzymes; GDH-TPI coupled enzyme counterscreen, NADH absorbance; inhibition, % at 4.8 µM; 1.2% of 360,000 active; AID 588335; in the data active = inhibition above about 30%;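 also: 0% = DMSO wells and 100% = wells lacking the enzyme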
PfHsp40 yeast – compounds rescuing yeast from Plasmodium falciparum HSP40 toxicity; S. cerevisiae expressing PfHsp40, growth rescue, ATP luminescence; growth rescue, % at 12.5 µM; 0.68% of 340,000 active; AID 504582; in the data active = growth rescue above about 28%, passing the limit was not always enough; inconclusive = no clear call, values can overlap the other calls;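 also: yeast W303a lacking pdr1 and pdr3 grown in galactose medium; growth measured after three days at 30 °C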
Mtb FBA inh conf – confirmation of M. tuberculosis fructose-bisphosphate aldolase inhibitors | 78% of 5,600 active | purified M. tuberculosis FBA, fluorescence read-out | shares compounds with Mtb FBA inh | inhibition, % at 1 µM;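 also: 0% = vehicle wells and 100% = reference inhibitor wells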
GDH-TPI counter-2 – inhibits GDH-TPI coupling enzymes, flagging Mtb FBA hits. shares compounds with Mtb FBA inh. GDH-TPI coupled enzyme counterscreen, fluorescence. inhibition, % at 1 µM. 81% of 5,600 active; in the data active = inhibition above about 10%
GDH-TPI DR – counter-screen for M. tuberculosis FBA inhibitors: GDH-TPI dose response | shares compounds with Mtb FBA inh | GDH-TPI coupled enzyme assay, fluorescence, artifact counterscreen | IC50, µM | 79% of 170 active | AID 652145; call rule not given here
Starred values were filed as active, the others as inactive; ? = inconclusive; nt = not tested or not shown; + = active, no number. Rule as the data show it, unless noted: active = inhibition above about 27%; inactive = the rest.

SMILES | BJeLR viability | Mtb FBA inh | PrPC surface inh | PrP 5UTR inh | GDH-TPI counter-1 | PfHsp40 yeast | Mtb FBA inh conf | GDH-TPI counter-2 | others
COCc1cc(=O)n2[nH]c(C)nc2n1 | 5.0 | 0.9 | 0.0 | -20.3 | 1.0 | -2.4 | nt | nt
O=C1C=C(Nc2ccccc2C(=O)O)c2ccccc2C1=O | -5.0 | 37.9* | -30.1 | -10.2 | 12.1 | 9.1 | + | 157.1*
Cc1cc(C(=O)COC(=O)c2ccccc2NCCO)c(C)n1CC1CCCO1 (stereo not given) | -5.2 | 28.8* | 3.3 | 19.0 | 15.9 | 1.9 | + | +
COC(=O)[C@]12C[C@H](CC(=O)N3CCSCC3)C(=O)N(Cc3cccc4ccccc34)C1=C[C@H](COCc1ccccc1)O[C@@H]2C | nt | nt | -2.7 | nt | nt | nt | nt | nt
CC(C)C(C#CC1CC1)N(Cc1ccc2c(c1)OCO2)C(N)=NC(=O)/C=C/c1ccccc1 (stereo not given) | nt | nt | 2.4 | nt | nt | nt | nt | nt
C[C@H]1[C@@H](OC(=O)Oc2ccc([N+](=O)[O-])cc2)CC[C@@]23CCCN2C(=O)CCC[C@@H]13 | nt | nt | -7.4 | nt | nt | nt | nt | nt
COc1ccc(-c2c(C(F)(F)F)[nH]n3c(=O)cc(-c4ccccc4)nc23)cc1 | 0.7 | 39.3* | 5.5 | -43.6 | 0.5 | 0.6 | 88.1* | 83.6*
Cc1c(C)c2ccc(OCC(=O)N3CCOCC3)c(C)c2oc1=O | -7.0 | 81.3* | -0.1 | -21.2 | 8.2 | 0.0 | -0.3 | -4.4
O=c1oc2c(O)cccc2cc1-c1nc2ccccc2[nH]1 | 21.5 | 55.2* | -9.2 | -12.2 | 4.8 | 2.8 | 141.9* | 103.2*
C[C@H](O)[C@@H]1C(=O)N2CCc3c([nH]c4ccccc34)[C@@H]2C[C@@H]1N(C)C(=O)Nc1ccccc1 | nt | 27.6* | -7.2 | nt | -4.3 | nt | 52.1* | 41.5*
Cc1c(NC(=O)C2CCCN(S(=O)(=O)c3c(C(C)C)cc(C(C)C)cc3C(C)C)C2)c(=O)n(-c2ccccc2)n1C (stereo not given) | nt | nt | 3.8 | nt | nt | nt | nt | nt
CCOC(=O)c1[nH]c2cc(OC)c(OC)cc2c1NC(=O)CN(C)C1CCCCC1 | -14.9 | 33.5* | 11.5 | -15.8 | 39.6* | -1.0 | 8.1 | -3.0
CC(C)c1cc(C(=O)N(C2CCCCC2)C2CCCCC2)no1 | nt | nt | -2.4 | nt | nt | nt | nt | nt
CCOC(=O)C(=CNc1cscc1S(=O)(=O)C(C)C)C(=O)OCC | 1.4 | 1.1 | 0.9 | -20.3 | 2.4 | -0.4 | nt | nt
O=C(Nc1ccc(-c2nc3ncccc3o2)cc1)c1ccco1 | -9.4 | 27.0* | -1.1 | -64.9 | 44.8* | -0.2 | 58.1* | 50.5*
CC(C)C[C@H]1COc2cccc(F)c2S(=O)(=O)N1Cc1cn(Cc2ccc(Cl)cc2)nn1 | nt | nt | 3.3 | nt | nt | nt | nt | nt
C[C@H]1[C@@H](OC(=O)N2CCN(c3ccccc3)CC2)CC[C@@]23CCCN2C(=O)CCC[C@@H]13 | nt | nt | -0.9 | nt | nt | nt | nt | nt
O=C(CSc1nccc(=O)[nH]1)NC1CCCCCC1 | nt | -1.5 | -1.5 | -21.6 | -0.4 | -0.1 | nt | nt
CC(=O)Nc1cc2nc(C)n(Cc3ccc([N+](=O)[O-])cc3)c2nc1C | -8.1 | -2.5 | -16.7 | -17.9 | 7.1 | -0.1 | nt | nt
CCC[C@H]1[C@@H](OC(=O)NCc2ccc(Cl)c(Cl)c2)CC[C@@]23CCCN2C(=O)CCC[C@@H]13 | nt | nt | -0.6 | nt | nt | nt | nt | nt
CC(C)c1ccc(CNc2ccc([N+](=O)[O-])cn2)cc1 | -39.7 | -6.2 | -4.5 | -26.8 | 15.5 | 21.4 | nt | nt
O=C(c1ccc(Cl)c(S(=O)(=O)N2CCCCCC2)c1)N1CCCC(C(F)(F)F)C1 (stereo not given) | 1.4 | 44.6* | 5.2 | 7.0 | 0.7 | -1.0 | 64.6* | 46.1*
O=C(c1coc(=O)c(Br)c1)N1CCOCC1 | 3.8 | 98.2* | -0.3 | -2.9 | 17.6 | -1.3 | 1.5 | -3.3
CCOC(=O)c1c(NC(=O)C2C3C=CC(C3)C2C(=O)O)sc2c1CC(C)CC2 (stereo not given) | 2.2 | 34.6* | -1.3 | -3.2 | 15.3 | -0.6 | 57.9* | 50.8*
CCCCCC(=O)Nc1ccc2oc(-c3cncc(Br)c3)nc2c1 | -2.0 | 2.1 | -2.7 | nt | -4.6 | 0.9 | nt | nt
SMILES | BJeLR viability | Mtb FBA inh | PrPC surface inh | PrP 5UTR inh | GDH-TPI counter-1 | PfHsp40 yeast | Mtb FBA inh conf | GDH-TPI counter-2 | others
CCN(CC)CCN(Cc1cc2cc3c(cc2[nH]c1=O)OCO3)C(=S)NCCOC | -3.8 | 33.5* | -2.1 | -10.0 | 26.4 | 0.0 | 31.6* | 31.6*
COc1ccc(Cl)cc1CN1CCOCC1 | -1.7 | 1.7 | -14.5 | -8.8 | 10.2 | -1.7 | nt | nt
C[C@H]1COc2cc(N3CCCC3)ccc2S(=O)(=O)N1 | nt | nt | 4.7 | nt | nt | nt | nt | nt
O=C(O)c1ccc(-c2ncc[nH]2)cc1 | 3.1 | 48.9* | -3.6 | -16.5 | -1.9 | 1.0 | 0.0 | 1.6
Cn1cc(-c2nc3ccccc3[nH]2)c2ccccc21 | -1.5 | 43.9* | 14.7 | -32.6 | 19.0 | 1.2 | 2.3 | 5.8
COC(=O)CN(c1ccc2c(c1)OCCO2)S(=O)(=O)c1ccccc1 | -4.5 | 36.7* | 7.7 | -21.4 | 1.4 | 0.1 | 12.1 | -1.3 | GDH-TPI DR=>10
CC(COc1ccc(F)cc1)CN1CCC(C(O)(c2ccccc2)c2ccccc2)CC1 (stereo not given) | nt | nt | -9.9 | nt | nt | nt | nt | nt
CCCCNS(=O)(=O)/C=C/c1cc2c(cc1CNC(=O)OC(C)(C)C)OCO2 | nt | nt | 0.3 | nt | nt | nt | nt | nt
CC(C)c1ccc(-n2nc3ccc(N)cc3n2)cc1 | 2.5 | 71.1* | -5.1 | -8.1 | 3.1 | 1.7 | 100.6* | 67.1*
COc1ccc2[nH]c3c(=O)n(N)c(=O)[nH]c3c2c1 | -5.5 | 107.1* | -9.8 | 3.3 | 14.0 | -1.5 | 33.0* | 31.0*
O=C(CSc1nnc(COc2ccccc2)n1Cc1ccco1)Nc1ccc(OCc2ccccc2)cc1 | nt | nt | 13.1 | nt | nt | nt | nt | nt
COc1ccc2oc(C(=O)OCC(=O)NC3CCS(=O)(=O)C3)c(C)c2c1 (stereo not given) | nt | 52.8* | 9.2 | nt | 6.2 | nt | 166.8* | 103.7*
COc1ccc(C(=O)NCCNc2nc3c(C)cccc3cc2C#N)cc1OC | -4.5 | 29.0* | -1.7 | -4.3 | -15.4 | 1.4 | + | +
COc1ccc(-c2nn(-c3ccccc3)cc2N)cc1 | -2.5 | 92.6* | -0.3 | -94.7 | 5.8 | 0.8 | + | +
N=c1c(C(=O)NCc2ccccc2)cc2c(=O)n3ccccc3nc2n1CCCN1CCOCC1 | nt | 78.7* | -29.5 | 6.3 | 9.7 | -1.5 | 2.1 | -4.4
CCOc1ccccc1N/C=C(\C#N)c1nc2ccccc2n1C | 2.7 | 5.2 | 1.7 | -8.2 | -4.3 | 1.4 | nt | nt
O=C(NC1CCCCC1)c1ccc2c(c1)OCO2 | -4.5 | 1.0 | -1.5 | -36.0 | 4.5 | -0.3 | nt | nt

Screening data deposited in PubChem BioAssay by several laboratories.
